Bioassay records as filed in PubChem.
Sampled rows, rich in hits. Any-hit rate of the full collection: about 6.2%.
AHR activator – human AHR activation. AID 2796. hit rate 2.5% among 320,000. P35869. activation, % at 5 µM. AHR-responsive luciferase reporter cells, luminescence; in the data active means activation above about 47%;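 further: 0% = vehicle wells and 100% = reference agonist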
Target sequence (P35869 whole entry, looked up): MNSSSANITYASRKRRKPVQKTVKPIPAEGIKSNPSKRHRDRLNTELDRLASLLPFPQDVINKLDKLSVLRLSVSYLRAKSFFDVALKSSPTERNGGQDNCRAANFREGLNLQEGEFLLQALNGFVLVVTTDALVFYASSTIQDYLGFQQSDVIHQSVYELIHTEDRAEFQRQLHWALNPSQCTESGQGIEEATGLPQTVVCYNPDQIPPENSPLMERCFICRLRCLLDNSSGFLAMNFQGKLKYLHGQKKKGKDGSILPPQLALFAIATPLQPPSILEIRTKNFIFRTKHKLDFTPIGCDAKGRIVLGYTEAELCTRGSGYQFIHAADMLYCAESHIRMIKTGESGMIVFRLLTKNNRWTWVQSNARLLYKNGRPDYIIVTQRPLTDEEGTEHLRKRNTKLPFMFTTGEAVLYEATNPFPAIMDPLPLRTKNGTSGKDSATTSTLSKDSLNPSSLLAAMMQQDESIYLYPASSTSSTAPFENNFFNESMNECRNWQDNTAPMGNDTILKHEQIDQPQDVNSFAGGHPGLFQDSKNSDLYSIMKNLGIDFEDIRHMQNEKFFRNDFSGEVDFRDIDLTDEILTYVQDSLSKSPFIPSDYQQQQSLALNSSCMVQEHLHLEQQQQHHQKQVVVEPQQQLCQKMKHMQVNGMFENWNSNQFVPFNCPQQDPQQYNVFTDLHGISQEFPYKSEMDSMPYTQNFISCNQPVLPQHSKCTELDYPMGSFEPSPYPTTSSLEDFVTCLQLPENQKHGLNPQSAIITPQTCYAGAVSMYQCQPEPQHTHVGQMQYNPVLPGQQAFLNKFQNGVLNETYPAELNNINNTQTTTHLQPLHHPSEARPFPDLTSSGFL
NTR1 agonist – agonists of human neurotensin receptor NTR1; P30989; NTR1-U2OS beta-arrestin-GFP spot imaging, agonist mode; activation, % at 20 µM; hit rate 0.17% among 330,000; AID 493036;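 active means activation at or above 40% of the spot to cytoplasm intensity ratio, with at least 20 cells analyzed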;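 further: 0% = DMSO without peptide and 100% = 100 nM NTR1 peptide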
NR3A LBD binder – NR3A (human) ligand-binding domain modulation; hit rate 2.5% among 340,000; NR3A LBD differential scanning fluorimetry, Tm shift; 0% = protein alone, 100% = glycine-bound protein; Tm shift relative to glycine control, % at 25 µM;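 active means melting temperature shift of at least 10% of the positive control shift, at one fixed dose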
Cardio protect – protects H9c2 cardiomyocytes from peroxide injury | hit rate 0.63% among 360,000 | AID 588492 | protection from H2O2 cell death, % at 20 µM | H2O2 injury protection, ATPLite, 2 h;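 active means compounds giving at least 50% protection of heart cells from peroxide-induced death in the single-dose screen, raw or plate-pattern-corrected value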;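 further: 0% = DMSO wells with peroxide and 100% = DMSO wells without peroxide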
Mot1-301 SUMO – blocks SUMOylation pathway, rescuing yeast Mot1-301 growth. growth rescue, % at 18.8 µM. S. cerevisiae Mot1-301 growth rescue, ATP luminescence, 38.5C; percent above DMSO median, 100 means doubled. AID 2716. hit rate 1% among 320,000;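 active means every valid replicate shows activation above 250% relative to neutral control wells; inactive means the rest, any valid replicate at or below 250%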;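 further: OY570 slx delta 5 strain wells were the positive control but not used for scaling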
AI-2 QS mod – Vibrio harveyi AI-2 quorum sensing modulation; hit rate 0.4% among 300,000; AID 2094; activity change, % at 7.5 µM; Vibrio harveyi JMH597 AI-2 luminescence/OD600 ratio, 9 h; active compounds read low; strain lacks LuxN and CqsS sensors; 0 = neutral-control median; in the data active means activity change below about -75%, passing the limit was not always enough;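 further: luminescence divided by OD600 gain over 9 h not by final OD600 alone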
An asterisk follows results filed as active.

Results for Cc1ccc(S(=O)(=O)N2CCC(C(=O)OCCOc3cccc(C)c3)CC2)cc1 ?
AHR activator: 3; NTR1 agonist: -2; NR3A LBD binder: 20*; Cardio protect: -14; Mot1-301 SUMO: -14

Results for COc1ccc(-c2csc(NC(=S)NC(=O)/C=C/c3ccco3)n2)cc1OC ?
AHR activator: 13; NR3A LBD binder: 13*; Cardio protect: 3; Mot1-301 SUMO: -17; AI-2 QS mod: 29

What do the screens show for `Cc1ccc(-c2nc(NCc3cccnc3)c3ccccc3n2)cc1`?
AHR activator: 22; NTR1 agonist: 9; NR3A LBD binder: -8; Cardio protect: -3; Mot1-301 SUMO: 56; AI-2 QS mod: 14

What do the screens show for `NC(=O)c1ccc(-n2nnnc2SCC(=O)c2ccc(O)c(O)c2)cc1`?
AHR activator: 1; NTR1 agonist: 0; NR3A LBD binder: 1; Cardio protect: 4; Mot1-301 SUMO: -15; AI-2 QS mod: -14

Results for Cc1cc2nc(C3CCCCC3)c(CC(C)(C)C)n2c(C)c1Br ?
Cardio protect: 5

How did COc1ccccc1NC(=O)c1sc(NC(=O)c2ccco2)c(C#N)c1C do in these assays?
AHR activator: 66*; NTR1 agonist: 2; NR3A LBD binder: 1; Cardio protect: -2; Mot1-301 SUMO: 0; AI-2 QS mod: 15

Results for CC(=O)c1ccc(Nc2nc3ccccc3nc2NS(=O)(=O)c2cccs2)cc1 ?
AHR activator: 0; NTR1 agonist: 8; NR3A LBD binder: -2; Cardio protect: -10; Mot1-301 SUMO: 56; AI-2 QS mod: 16

Results for CCN(CC(=O)Nc1cccc(F)c1)CC(=O)Nc1ccccc1OC ?
AHR activator: 3; NTR1 agonist: -1; NR3A LBD binder: -1; Cardio protect: 3; Mot1-301 SUMO: -13; AI-2 QS mod: 14

What do the screens show for `O=C(CN1C(=O)NC2(CCCCC2)C1=O)NCC(=O)Nc1ccc(F)c(F)c1`?
AHR activator: 1; NTR1 agonist: 0; NR3A LBD binder: 2; Cardio protect: 2; Mot1-301 SUMO: -1; AI-2 QS mod: -4

How did COCCn1c(SCC(=O)N2CCC(C)CC2)nc2c(c1=O)SCC2 do in these assays?
AHR activator: -1; NTR1 agonist: 1; NR3A LBD binder: 11*; Cardio protect: 11; Mot1-301 SUMO: 0; AI-2 QS mod: 16

How did CCN1CCN(C(=S)NC(=O)/C=C/c2cccs2)CC1 do in these assays?
AHR activator: -2; NTR1 agonist: 0; NR3A LBD binder: 0; Cardio protect: 22; Mot1-301 SUMO: 676*; AI-2 QS mod: -15

Results for CCC(=O)NC(c1ccc(C)cc1)c1cc(Cl)c2cccnc2c1O (stereo not given) ?
AHR activator: 12; NTR1 agonist: 3; NR3A LBD binder: -27; Cardio protect: 32; Mot1-301 SUMO: -6

Results for COc1ccc(NC(=O)Nc2nnc(Cc3ccccc3)s2)cc1 ?
AHR activator: 16; NTR1 agonist: 0; NR3A LBD binder: -6; Cardio protect: -12; Mot1-301 SUMO: -2; AI-2 QS mod: -16

What do the screens show for `O=C(Nc1ccc(F)cc1F)c1ccc2ncsc2c1`?
AHR activator: -1; NTR1 agonist: 0; NR3A LBD binder: 1; Cardio protect: 2; Mot1-301 SUMO: 335*; AI-2 QS mod: 21

What do the screens show for `CC1CC(C)CN(C(=O)c2nn(C)c3c2CS(=O)(=O)c2ccccc2-3)C1` (stereo not given)?
AHR activator: 19; NTR1 agonist: -1; NR3A LBD binder: -1; Cardio protect: 2; Mot1-301 SUMO: -18; AI-2 QS mod: 30

What do the screens show for `CCOC(=O)N1CCN(C(=O)C(=O)Nc2sc3c(c2C(N)=O)CC(C)(C)OC3)CC1`?
AHR activator: -1; NTR1 agonist: 3; NR3A LBD binder: -2; Cardio protect: 3; Mot1-301 SUMO: -12; AI-2 QS mod: 7

Results for COc1cccc(OCC(=O)O/N=C(\N)c2ccncc2)c1 ?
AHR activator: 44; NTR1 agonist: -1; NR3A LBD binder: -1; Cardio protect: 2; Mot1-301 SUMO: 0; AI-2 QS mod: -76*

How did O=C(c1ccco1)N1CCN(Cc2nnnn2C2CCCCC2)CC1 do in these assays?
AHR activator: -1; NTR1 agonist: 1; NR3A LBD binder: 1; Cardio protect: 2; Mot1-301 SUMO: 176; AI-2 QS mod: 6

Results for Cc1ccccc1CN1CCN(C(=O)[C@H]2O[C@@H](n3cnc4c(N)ncnc43)[C@H](O)[C@@H]2O)CC1 ?
Cardio protect: -2

Results for O=C(N/N=C\c1ccc(-c2ccc([N+](=O)[O-])cc2)o1)c1ccc2c(c1)OCO2 ?
AHR activator: 12; NTR1 agonist: -2; NR3A LBD binder: 31*; Cardio protect: 8; Mot1-301 SUMO: -7; AI-2 QS mod: 24

What do the screens show for `O=[N+]([O-])c1cccc2ccc(/C=C/c3ccc(Cl)cc3)nc12`?
AHR activator: 62*; NTR1 agonist: 8; NR3A LBD binder: 21*; Cardio protect: -2; Mot1-301 SUMO: -10; AI-2 QS mod: 16

Results for COC(=O)c1ccc(CN2C(=O)C(C)N(C(=O)c3c(F)cccc3F)c3ccccc32)cc1 (stereo not given) ?
AHR activator: 1; NTR1 agonist: 2; NR3A LBD binder: -1; Cardio protect: -10; Mot1-301 SUMO: 43; AI-2 QS mod: 22

What do the screens show for `O=C(Nc1ccccc1C(=O)Nc1nnc(C(F)(F)F)s1)c1ccccc1Cl`?
AHR activator: -2; NTR1 agonist: 5; NR3A LBD binder: 18*; Cardio protect: -15; Mot1-301 SUMO: -15; AI-2 QS mod: -7

How did CC(C)CNC(=O)c1cccc(NC(=O)c2ccc(NC(=O)c3ccco3)cc2)c1 do in these assays?
AHR activator: -3; NTR1 agonist: 0; NR3A LBD binder: 23*; Cardio protect: 17; Mot1-301 SUMO: -4; AI-2 QS mod: 23

What do the screens show for `COc1ccc(COc2cc(-c3cccc(OC)c3)nc3ccc(NC(=O)c4cccnc4)cc23)cc1`?
AHR activator: 14; NTR1 agonist: 6; NR3A LBD binder: 1; Cardio protect: 91*; Mot1-301 SUMO: -10; AI-2 QS mod: 13

How did Cc1cc(NC(=S)NC(=O)C2CC2)ccc1Br do in these assays?
AHR activator: 106*; NTR1 agonist: 11; NR3A LBD binder: -11; Cardio protect: -8; Mot1-301 SUMO: 58; AI-2 QS mod: 9

What do the screens show for `Cc1ccc([N+](=O)[O-])cc1N=Nc1c(C)[nH]n(C(N)=S)c1=O`?
AHR activator: 3; NTR1 agonist: -1; NR3A LBD binder: -1; Cardio protect: 2; Mot1-301 SUMO: -8; AI-2 QS mod: 11

How did Cc1cccc(C)c1NC(=O)CN(c1c(C)cccc1C)S(C)(=O)=O do in these assays?
Cardio protect: -1
